About 22,000 (6.9%) of roughly 320,000 compounds were called active. Inconclusive results (about 27%) are left out. This excerpt belongs to a sample that is enriched for actives. Values without a mark were called inactive. Calls follow the shape of the dose curve; as a rule, active = well fitted inhibition curve with a large enough effect; inconclusive = small, poorly fitted or top-dose-only effect, or another doubt; inactive = no such curve, though single readings can be large or run the other way. Where a SMILES comes first, the peptide text is derived from it. [ ]: non-standard residue; d: D form. The star is where a group is joined. ξ: configuration not given here. Cbz = O=C(OCc1ccccc1)*; ξL = CC(C)CC(N)C(=O)O; ξP = O=C(O)C1CCCN1
Assay: Primary qHTS for delayed death inhibitors of the malarial parasite plastid, 96 hour incubation
Conditions: P. falciparum luciferase reporter growth; series mostly up to 28.7 µM; activity change, negative = inhibition: at the top concentration
Summary of the method: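 Delayed-death screen, second-generation endpoint: infected erythrocytes, 2% hematocrit, 0.05% parasitemia final; 96 hours at 37 C, 5% CO2; luciferase detection reagent; luminescence decrease equals reduced growth.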
% is scaled to controls: 0 for no effect and ±100 for the full control effect; potency is read from the fitted curve at half-maximal effect.

| SMILES | activity change, negative = inhibition [%] | Potency |
| --- | --- | --- |
| O=C(C1CCN(S(=O)(=O)c2ccc(Br)s2)CC1)N1CCN(c2ccccc2)CC1 | 22.1 | – |
| O=C(Nc1cccc(Cl)c1)c1cc([N+](=O)[O-])ccc1N1CCN(CCO)CC1 | – | 3.29 µM (active) |
| COc1cccc(OC)c1C(=O)Nc1c(C(=O)N2CCN(c3ccccn3)CC2)oc2ccccc12 | -0.184 | – |
| CN(CC1CCCN(CCc2cccc(C(F)(F)F)c2)C1)C(=O)c1ccc2nc[nH]c2c1 (stereo not given) | 15.5 | – |
| C/C(=N\NC(=S)NCc1ccccc1)C1CCCCC1 | – | 6.57 µM (active) |
| CCN(CC)S(=O)(=O)c1ccc(N2CCOCC2)c(NC(=O)C2CSC3(C)CCC(=O)N23)c1 (stereo not given) | – | 10.4 µM (active) |
| Cc1ccsc1C(=O)NCCc1ccco1 | 362 | – |
| Cc1ccc(C)c(OCCC(=O)OCC(=O)c2ccc3c(c2)NC(=O)CO3)c1 | 21.2 | – |
| Cc1nc(N2CCN(c3ccccn3)CC2)c2c(C)c(C(=O)Nc3ccc(F)cc3)sc2n1 | – | 4.15 µM (active) |
| Cc1ccc2nc(N3CCN(C(=O)c4ccco4)CC3)sc2c1 | -9.37 | – |
| COc1ccc(NC(=O)NC2CC3CCCC(C2)N3Cc2ccccc2)cc1 (stereo not given) | 108 | – |
| CC(C)CC(NC(=O)C1CCCN1C(=O)[C@@H](C)NC(=O)OCc1ccccc1)C(=O)NCC(N)=O (stereo not given in full) (Cbz-[dA][ξP][ξL]G-NH2) | 19.9 | – |
| COCCNC(=O)CCCn1c(=O)c2ccccc2n(Cc2cccc([N+](=O)[O-])c2)c1=O | -27.3 | – |
| Cc1cc(Cl)c2oc(C(=O)N(C)C(C)c3ccccn3)c(C)c2c1 (stereo not given) | -22.1 | – |
| Cc1cc2c(cc1C)N(C(=O)CN1C(=O)c3ccccc3C1=O)C(C)(C)c1ssc(=S)c1-2 | – | 8.28 µM (active) |
| Cc1cccc(OCC(=O)Nc2ccccc2F)c1 | 24.5 | – |
| CC(=O)c1ccc2c(ccc3ccccc32)c1 | 55.4 | – |
| COc1ccc(CCNS(=O)(=O)c2ccc(F)cc2)cc1OC | 4.43 | – |
| CCN1CCN(C(=O)C2CCN(S(=O)(=O)c3cc(Cl)ccc3Cl)CC2)CC1 | 17.3 | – |
| CN1CCc2nc(SC(C(=O)O)c3ccccc3)c(C#N)c(-c3cccs3)c2C1 (stereo not given) | 2.82 | – |
| COc1ccc(NC(=O)c2cn(-c3ccccc3)nc2SC)cc1 | 32.2 | – |
| COc1cccc(C(=O)NNC(=O)c2cccc(F)c2)c1 | – | 0.37 µM (active) |
| COC(=O)c1sccc1NC(=O)c1ccc(Cl)cc1 | 25 | – |
| O=C1Nc2cc(C(=O)N3CCN(c4ccc(F)cc4)CC3)ccc2NC1CSCc1cccc(F)c1 (stereo not given) | -19 | – |
| O=C(O)c1ccccc1NC(=O)c1ccccc1-c1ccccc1C(=O)O | -44 | – |

| SMILES | activity change, negative = inhibition [%] | Potency |
| --- | --- | --- |
| Cc1ccc(S(=O)(=O)NNC(=O)Nc2cccc3ccccc23)cc1 | – | 1.85 µM (active) |
| CN(C(=O)CCN1C(=O)/C(=C/c2ccccc2F)SC1=S)C1CCS(=O)(=O)C1 (stereo not given) | -30.6 | – |
| CCN1CCN(C(=O)Cn2nc(C)n3c(cc4c(OC)cccc43)c2=O)CC1 | -29.1 | – |
| COc1ccc(C(C(=O)NC(C)(C)C)N(C(=O)Cn2nnc3ccccc32)c2ccc(C(C)=O)cc2)cc1O (stereo not given) | -0.944 | – |
| CCCn1c(C(Cc2ccccc2)NC(=O)COC)nc2ccccc21 (stereo not given) | -3.62 | – |
| Cc1ccc(OCC(=O)Nc2ccc3oc(=O)ccc3c2)cc1C | 11.3 | – |
| CSc1nc2ccc(S(=O)(=O)N3CCc4ccccc43)cc2s1 | -24.9 | – |
| COCCNC(=O)COc1ccc(C)c(C)c1 | 24.7 | – |
| CN(Cc1ccc(F)cc1Cl)S(=O)(=O)c1cccs1 | 0.235 | – |
| O=C(CCc1nnc(Cc2ccc3c(c2)OCO3)o1)NCCc1ccccc1Cl | 10.2 | – |
| O=C(Nc1ccccc1-c1ccccc1)c1ccccc1[N+](=O)[O-] | -5.73 | – |
| CC(=O)Nc1c2c(nn1-c1ccc(C)cc1C)CS(=O)C2 (stereo not given) | -3.12 | – |
| CCOc1ccc2c(c1)c(=O)c(S(=O)(=O)c1ccc(C)cc1)cn2CC | 31.1 | – |
| CCCOc1ccc(C2NC(=O)NC(c3ccccc3)=C2C(C)=O)cc1OCC (stereo not given) | – | 4.65 µM (active) |
| Cc1ccc2c(c1)N(CC(=O)NCC1CCCO1)C(=O)CO2 (stereo not given) | – | 7.38 µM (active) |
| CC1(C)CC(=O)C(N=Nc2c(F)cccc2F)=C(O)C1 | 9.25 | – |
| CCc1cccc(NC(=S)N(CCN(C)C)C2CCN(C(C)C)CC2)c1 | 6.36 | – |
| CC(C)(C)NC(=O)C(c1ccc(Cl)cc1)N(CCO)C(=O)c1snc(C(N)=O)c1N (stereo not given) | 202 | – |
| Cc1[nH]c2ccc(C(=O)N3CCN(C)CC3)cc2c1C | 71.1 | – |
| O=C(NCc1ccco1)C(c1ccncc1)N(C(=O)Cn1nnc2ccccc21)c1ccccc1 (stereo not given) | -0.183 | – |
| Cc1cccc(-n2c(SCC(=O)Nc3cccc(S(=O)(=O)NC4=NCCCCC4)c3)nc3ccccc3c2=O)c1C | – | 5.22 µM (active) |
| CC(=O)O[C@H]1CC[C@@]2(C)[C@@H](CC[C@@H]3[C@@H]2CC[C@]2(C)[C@@H](C(C)(C)O)C[C@@H]32)C1 | -8.75 | – |
| O=[N+]([O-])c1ccccc1Nc1ccc(O)cc1 | 0 | – |
| O=C(C1CCCN(S(=O)(=O)c2ccccc2)C1)N1CCN(c2ccc(F)cc2)CC1 (stereo not given) | 107 | – |
| Cc1cccc(NC(=S)N2CCC(O)CC2)c1C | -2.87 | – |
